Structures are written as SMILES. Compounds without any hit were thinned out: in the full panel of roughly 83,000, 20% have a hit.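 Single-dose data. Exposure time 48 hours. Values below 10 considered active.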 Values without a mark were called inactive. Calls of active or inactive are those of the source.

In this test the test system is T-47D breast. In words: NCI-60 one-dose screen, 48 h (100 = growth as untreated, 0 = no growth, -100 = all killed). The following applies: 10 µM.
On to `O=C1c2c(c(=O)[nH]c3ccccc23)CCN1Cc1ccccc1`, for which the growth was 86.1%.
In the case of `COc1ccccc1-n1c(-c2csc(NC(C)=O)n2)n[nH]c1=S`, the growth is 104%.
In the case of `Cc1ccc(NCCN(C)CC(C)O)c2c(=O)c3ccccc3sc12` (stereo not drawn) it was 85.2%.
As to `CCNCC(=O)Nc1ccc(C(=O)OCC)cc1`, the growth was 92.9%.
In the case of `COC(=O)C1OC1c1cc([N+](=O)[O-])ccc1OC` (stereo not drawn) it was 70%; in that of `O=C1c2ccccc2C(=O)c2c1ccc1c(=O)n(-c3ccccc3C(F)(F)F)nnc21`, 15.8%.
For the molecule `Nc1ccccc1NC(=O)c1ccc(CCCC(=O)Nc2ccc(C3CC3N)cc2)cc1` (stereo not drawn), the growth is 7.85% (active).
Turning to `C=CCn1c(SCC(=O)Nc2ccc(C(=O)/C=C/c3ccc(OC)cc3)cc2)nnc1-c1ccc(OC)c(OC)c1`, the growth is 58.3%.
Then `CN1C(C(=O)Nc2ccccn2)=C(O)c2sc(Cl)cc2S1(=O)=O`, with 92.6%; and `CC1/C=C/C=C/C=C/C=C/C=C/C=C/C=C/C(O[C@@H]2O[C@H](C)[C@H](O)[C@@H](O)[C@@H]2N)CC(O)C(C(=O)O)C(O)CC(=O)CC(O)CC(O)CC(O)CC(=O)CCCC(=O)CC(=O)OC1C(C)CC(C)C(O)CC(=O)c1ccc(N)cc1` (stereo partly drawn), with -87.1% (active).
In the case of `CCN(CC)CC(=O)N(CC)c1ccc(C)c(Cl)c1` it was 90.3%; in that of `NC(CSC(c1ccccc1)(c1ccccc1)c1cccc2ccccc12)C(=O)O` (stereo not drawn), 103%; in that of `O=C(CCn1cnc2c(cc(-c3ccccc3)n2-c2ccccc2)c1=O)Nc1ccc(F)cc1`, 68.2%.

Values taken from PubChem BioAssay (NCI).
